# Experimental data published in PubChem BioAssay AID485364 (National Center for Advancing Translational Sciences (NCATS), 2010).
# The campaign covered roughly 360,000 compounds. About 11,000 (3.1%) were called active. Not shown: some 4% with an inconclusive outcome. The sample holds actives, similar compounds and a random draw of the others, so the mix is not that of the screen. A number with no mark means an inactive call. Calls follow the shape of the dose curve; as a rule, active = well fitted inhibition curve with a large enough effect; inconclusive = small, poorly fitted or top-dose-only effect; inactive = no such curve, though single readings can be large or run the other way.
# Target: Schistosoma mansoni thioredoxin glutathione reductase (TGR) (UniProt Q962Y6)
# Assay: qHTS Assay for the Inhibitors of Schistosoma Mansoni Peroxiredoxins; also: nearly all actives have a fitted effect of over 60% in size
# Details: purified TGR, DTNB reduction, TNB absorbance 405 nm; series mostly up to 114 µM; activity change, negative = inhibition: at the top concentration
# Outline: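 Kinetic colorimetric format: TGR-catalysed, NADPH-driven DTNB reduction monitored via TNB absorbance. Enzyme dispensed at 20 nM; compound exposure 15 min at room temperature before reaction start.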
# % is scaled to controls: 0 for no effect and ±100 for the full control effect; potency is read from the fitted curve at half-maximal effect.
SMILES,"activity change, negative = inhibition",Potency
CCOc1ccc(CNC(=O)Cn2cc3c(n2)-c2c(oc(C(=O)N4CCCC4)c2C)CC3)cc1,-0.78%,–
Cc1ccc(C)c(NC(=O)C2CCCN(S(=O)(=O)c3cn(C)cn3)C2)c1 (stereo unspecified),4.47%,–
Fc1ccccc1Oc1ncnc2c1oc1ccccc12,-1.96%,–
Cc1ccc2c(=O)c(C(=O)c3cccc(Cl)c3)cn(CC(=O)NCc3ccccc3)c2n1,5.5%,–
O=C(NCC(=O)N1CCN(c2ccccc2F)CC1)c1cccs1,-1.91%,–
COC(=O)c1ccc(-c2noc(CN(Cc3ccccn3)CC3CCCO3)n2)cc1 (stereo unspecified),7.28%,–
O=C(C1CC1)N1CCc2cc(Br)cc(S(=O)(=O)N3CCN(c4ccccc4F)CC3)c21,2.49%,–
CN(C)CC1CCCCC1=O (stereo unspecified),–,11.2 µM (active)
CC(OC(=O)c1ccc2ccccc2n1)C(=O)c1ccccc1 (stereo unspecified),-3.31% [at 57.1 µM],–
O=c1c2ccccc2n(Cc2cccc(Cl)c2)c(=O)n1Cc1ccccc1,-7.62%,–
Cc1oc2ccc(O)c(CN3CCC(C)CC3)c2c1C(=O)Nc1ccccc1,6.52%,–
CCOc1ccccc1NC(=O)c1ccc2c(c1)CCN2S(=O)(=O)c1ccc(C)cc1,-0.363%,–
O=C(CSc1nc2ccccc2nc1Cc1ccccc1)N1CCCCC1,4.64%,–
CC(C)(C)OC(=O)N1CCC(c2c(C(=O)N3CCc4ccccc4C3)cnn2-c2ccc(F)cc2)CC1,-2.89%,–
COc1ccc(-c2[nH]nc3c2C(c2ccncc2)C(C#N)=C(N)O3)cc1 (stereo unspecified),-12.7%,–
O=C(Nc1cccnc1)c1cc2cc(Br)ccc2oc1=O,-25.1%,–
O=C(Nc1ccc(Oc2ccccc2)cc1)C1CCN(S(=O)(=O)c2ccc(Cl)cc2)CC1,-7.31%,–
COc1ccc(-c2onc(C)c2C)cc1S(=O)(=O)NCCc1ccccc1,3.1%,–
CC(C)(C)OC(=O)N1CCC(c2c(C(=O)NCCc3ccsc3)cnn2-c2ccc(F)cc2F)CC1,3.46%,–
CCOc1cccc(CC(=O)N2CCc3c([nH]c4ccccc34)C2c2ccc(F)cc2)c1OCC (stereo unspecified),4.64%,–
COc1ccc(NC(=O)CSc2nc(SC)ns2)c(OC)c1,26.6%,–

SMILES,"activity change, negative = inhibition",Potency
CCOC(=O)c1c(NC(=O)CSc2nnc(CN3CCOCC3)n2C)sc2c1CCCC2,-34.2%,–
O=C(Cc1ccccc1)NNC1CC(=O)N(c2ccc(Br)cc2)C1=O (stereo unspecified),-13.2%,–
O=C(CSCc1cnn(-c2ccccc2)c1-n1cccc1)NCc1ccc(Cl)cc1,-13.6%,–
C#CCOCCOCCOCCNc1nc(N2CCN(C(=O)[C@H](Cc3ccc(O)cc3)n3cc(C(N)CC(C)C)nn3)CC2)nc(N2CCN(C(=O)[C@H](CCC(=O)O)n3cc(C(N)[C@H](C)CC)nn3)CC2)n1 (stereo partly specified),-25.3%,–
Cc1ccc(CNC(=O)CCS(=O)(=O)c2ccc3c(c2)CC(C)N3C(=O)C2CC2)o1 (stereo unspecified),–,44.7 µM (active)
CC(C)NS(=O)(=O)c1ccc(NC(=O)c2cccnc2)cc1,0%,–
COc1ccc(CNC(=O)c2cc3c(=O)[nH]c4ccccc4c3s2)cc1,-3.05%,–
O=C1CC(c2nnc(Cc3ccc(Cl)cc3)o2)CN1c1ccccc1 (stereo unspecified),3.72%,–
Cc1ccc(Nc2c(-c3ccc(Cl)cc3)nc3sccn23)c(C)c1,12.8%,–
COc1ccc(NC2=CC(=S)NC(C)(C)C2)cc1,–,35.5 µM (active)
CCCSc1ncc(Cl)c(C(=O)Nc2sc3c(c2C(=O)NCCOC)CCCC3)n1,-1.84%,–
O=C(Nc1ccccc1-c1ccccc1)c1cccs1,-1.38%,–
O=C(N/N=C/c1ccc(Br)o1)c1cncc(Br)c1,2.4%,–
CCN(CC)S(=O)(=O)c1nnc(NC(=O)COc2ccccc2Cl)s1,9.78%,–
CCCN(C(=O)Cn1ncc2c([nH]c3ccc(C)cc32)c1=O)c1ccccc1C,0.145%,–
CCOc1ccc(C(=O)CCN2CCOCC2)cc1,–,2.82 µM (active)
Cc1ccc(S(=O)(=O)n2nc(-c3ccc(Cl)cc3)nc2NCc2ccccc2)cc1,7.22%,–
O=S(=O)(NCC1OCCc2ccccc21)c1ccccc1 (stereo unspecified),34.3%,–
CCOC(=O)c1cc2c(=O)[nH]c(C(Cl)(Cl)Cl)nc2o1,–,17.8 µM (active)
CCOC(=O)c1c(N)n(-c2cccc(C)c2C)c2nc3ccccc3nc12,1.92%,–
CC(=O)Nc1ccc(CN2CCN(Cc3ccc(F)c(F)c3)C(CCO)C2)cc1 (stereo unspecified),–,20 µM (active)

SMILES,"activity change, negative = inhibition",Potency
O=C(Nc1ccccc1)c1nnsc1S(=O)(=O)c1ccc(Cl)cc1,–,0.316 µM (active)
COc1ccc(NC(=S)NC2CCS(=O)(=O)C2)cc1 (stereo unspecified),-28.9%,–
COc1ccc(CNC(=O)COC(=O)/C=C/c2ccc(S(=O)(=O)N3CCOCC3)cc2)cc1,4.4%,–
CC(C)c1ccc(C2C(C(=O)c3ccco3)=C(O)C(=O)N2CC2CCCO2)cc1 (stereo unspecified),12.7%,–
COc1ccc(NC(=O)c2sc3nc[nH]c(=O)c3c2C)cc1,-1.14%,–
Cc1cc(OC(=O)c2ccc(Cl)cc2)cc(=O)n1C,–,44.7 µM (active)
COc1ccccc1NC(=O)CSc1nnc(-c2ccoc2C)n1CCc1ccccc1,2.47%,–
CCN(CC)c1ccc2oc(=O)c(C)nc2c1,–,35.5 µM (active)
CCOC(=O)c1oc2c(CN3CCN(CCO)CC3)c(O)c(CC)cc2c(=O)c1-c1nc2ccccc2s1,-26.4%,–
COc1cccc(C(=O)Nc2ccc(-c3cc(C(F)(F)F)nn3-c3ccccc3)cc2)c1,14.5%,–
COc1ccccc1CNC(=O)c1ccc(-n2c(C)cc3c2CCCC3)cc1,-25.8%,–
Cc1cc2cc(CNC(=O)c3cccs3)ccc2[nH]1,–,31.6 µM (active)
COc1ccc(OC)c(C(C)NC(=S)Nc2ccc(S(=O)(=O)Nc3ncccn3)cc2)c1 (stereo unspecified),-24.2%,–
COc1cc(Cl)c(C)cc1NC(=O)CSc1nnc(-c2cccnc2)n1Cc1ccco1,–,44.7 µM (active)
Cc1ccc(-c2onc(C)c2C)cc1S(=O)(=O)Nc1ccccn1,-11.7%,–
O=C(NC(=S)Nc1ccc(NC(=O)c2cccs2)cc1)c1ccc([N+](=O)[O-])cc1,1.64%,–
COc1ccc(Nc2cc(C(=O)NCCCN(C)c3ccccc3)c3ccccc3n2)c(OC)c1,9.2%,–
CCN(CCCNC(=O)Cn1ncc2c([nH]c3ccccc32)c1=O)c1cccc(C)c1,-0.871%,–
C#CCOCCOCCOCCNc1nc(N2CCN(C(=O)C(Cc3ccc(O)cc3)n3cc(C(N)CC(C)C)nn3)CC2)nc(N2CCN(C(=O)C(Cc3ccc(O)cc3)n3cc(C(N)C(C)CC)nn3)CC2)n1 (stereo unspecified),-6.96%,–
